# Experiments:
# Experiment in all cases: PBM binding z-score (relative to random genomic background probes); higher = stronger binding; sequences stand for … in GC…GCGATTGACAGCGTAGAATGAAGG
# [1] = system: FXR:RXRa (NR concentration 270 nM, RXRa partner concentration 90 nM)
# In short: (§1)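 For binding z-scores, the reference was random background probes on custom Agilent 4×180K protein-binding microarrays. These arrays were incubated 1 h with ligand-free nuclear receptor dimers in PBS pH 7.4, 2% milk, 0.02% Triton X-100, 1 mM DTT, 0.2 mg/mL BSA and 0.4 mg/ml salmon testes DNA. Fluorescence was scanned after antibody detection of each partner (one per run) and regression-normalized.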
# [2] = system: LXRa:RXRa (NR concentration 270 nM, RXRa partner concentration 90 nM)
# In short: as §1
# [3] = system: LXRa homodimer (NR concentration 270 nM)
# In short: as §1
# [4] = system: LXRb:RXRa (NR concentration 270 nM, RXRa partner concentration 90 nM)
# In short: as §1
# [5] = system: LXRb homodimer (NR concentration 270 nM)
# In short: as §1
# [6] = system: PPARa:RXRa (NR concentration 270 nM, RXRa partner concentration 90 nM)
# In short: as §1
# [7] = system: PPARg:RXRa (NR concentration 180 nM, RXRa partner concentration 90 nM)
# In short: as §1
# [8] = system: PPARg:RXRa 270nM:90nM, anti-RXR (NR concentration 270 nM, RXRa partner concentration 90 nM)
# In short: as §1
# [9] = system: PPARg:RXRa 30nM:10nM, anti-RXR (NR concentration 30 nM, RXRa partner concentration 10 nM)
# In short: as §1
# [10] = system: PPARg:RXRa 90nM:30nM, anti-RXR (NR concentration 90 nM, RXRa partner concentration 30 nM)
# In short: as §1
# [11] = system: PPARg:RXRa DBDmut IVT, anti-RXR (DBD mutation: RXRa K156A/R161A, NR concentration 270 nM, RXRa partner concentration 90 nM)
# In short: as §1
# [12] = system: PPARg:RXRa IVT, anti-PPARg (NR concentration 270 nM, RXRa partner concentration 90 nM)
# In short: as §1
# [13] = system: PPARg DBDmut:RXRa IVT, anti-PPARg (DBD mutation: PPARg1 K132A/R137A, NR concentration 270 nM, RXRa partner concentration 90 nM)
# In short: as §1
# [14] = system: PPARg DBDmut IVT, anti-PPARg (DBD mutation: PPARg1 K132A/R137A, NR concentration 270 nM)
# In short: as §1
# [15] = system: PPARg homodimer (NR concentration 180 nM)
# In short: as §1
# [16] = system: PXR:RXRa (NR concentration 270 nM, RXRa partner concentration 90 nM)
# In short: as §1
# [17] = system: PXR homodimer (NR concentration 270 nM)
# In short: as §1
# [18] = system: RARa:RXR (NR concentration 270 nM, RXRa partner concentration 90 nM)
# In short: as §1
# [19] = system: RARa homodimer (NR concentration 270 nM)
# In short: as §1
# [20] = system: RARb:RXRa (NR concentration 270 nM, RXRa partner concentration 90 nM)
# In short: as §1
Sequence,PBM binding z-score [1],PBM binding z-score [2],PBM binding z-score [3],PBM binding z-score [4],PBM binding z-score [5],PBM binding z-score [6],PBM binding z-score [7],PBM binding z-score [8],PBM binding z-score [9],PBM binding z-score [10],PBM binding z-score [11],PBM binding z-score [12],PBM binding z-score [13],PBM binding z-score [14],PBM binding z-score [15],PBM binding z-score [16],PBM binding z-score [17],PBM binding z-score [18],PBM binding z-score [19],PBM binding z-score [20]
CGTCCAAGGTCAATGCTAGGTCTGTGAAAGCATT,6.34,4.7,0.321,3.41,0.865,5.01,3.28,3.99,0.804,2.73,3.09,3.37,0.249,0.0297,2.17,3.74,0.712,3.88,0.767,5
CCTGCTAGGTCATGATCAGCTAATCTACAGTATG,3.25,2.63,0.02,1.94,-0.0541,3.31,2.28,2.56,0.674,1.56,4.52,3.32,0.5,0.49,0.98,1.19,-0.328,2.08,0.216,3.7
CGTACTAGGTCAGAACAGGACAGTGAAGGATGAT,1.43,1.05,0.203,0.274,-0.0494,2.29,4.39,3.35,1.31,2.31,6.87,6.46,1.58,0.904,1.06,1.05,0.324,1.26,0.637,3.05
TCTATTAGTTGAAGGGAAACCGACGAGTCCGTTT,0.681,0.912,0.189,0.65,0.644,0.587,-0.183,2.13,4.34,3.16,2.49,-0.0119,0.417,1.24,1.32,0.508,0.678,0.362,1.42,0.377
CCGATTGGGGCAGAAAGGTTACCATACCATCCGG,0.261,0.61,-0.352,1.09,-0.598,2.22,2.06,3.83,2.17,3.56,0.436,1.14,-1.01,-0.679,0.221,1.24,-0.318,1.66,-0.348,1.88
CAAACTAGGTCAAAGGTCAAAGGCGAGCCAACCA,8.49,7.21,4.91,7.14,2.68,7.65,14.2,11.5,14.7,13.9,8.87,9.3,4.87,2.24,4.33,6.93,1.55,9.2,2.6,5.86
GATACAGGGTCAGGTAGAGGCCAGAGTATGGAAA,4.61,2.74,-0.128,2.58,-0.154,4.6,3.75,3.23,0.959,2.07,0.739,2.45,0.9,0.631,2.28,2.96,0.741,3.47,1.29,4
GCTTACGGGTCAAACGTTATAGCATGAATAGAAT,6.35,4.13,-0.166,4.02,0.282,5.72,6.02,6.15,2.96,5.31,4.87,4.1,1.95,1.38,1.25,3.37,-0.15,4.41,0.0211,3.76
AATACAGGGTCACTAGGACAGAGTAGGTACGAAT,6.09,5.02,1.08,3.97,1.27,5.77,8.06,6.39,3.02,5.18,3.86,5.7,2.64,3.05,2.54,3.17,0.566,4.21,1.62,4.27
CCTTACGAGTCAAGGTTATAGCACGGGTGGTACG,0.585,0.946,-0.0296,0.739,0.332,1.28,0.716,0.135,-0.0857,-0.0269,-0.121,0.156,-0.0742,-0.146,1.14,0.823,0.506,0.888,0.784,1.07
ACTATTCGTTGACTTAGGGCAACCGATACGACGC,0.425,0.382,0.669,0.263,1.46,0.125,0.87,-0.0902,0.272,0.212,-0.214,0.623,1.11,1.54,0.718,0.152,0.211,0.392,0.76,0.866
AGAATGAGGTTAAGAACAGGGAAACAGAATACAT,2.13,1.7,0.291,1.87,0.264,3.18,2.15,2.05,0.811,1.34,2.35,2.23,1.48,0.955,0.811,1.13,0.635,1.61,0.514,1.87
CTAGCAAGGTGAACAAGGTCGTTGATTACTATTC,1.2,1.17,-0.0996,1.45,-1.03,2.39,0.843,1.3,0.0127,0.796,2.52,2.56,0.0933,-0.41,0.474,2.46,1.4,1.95,-0.493,2.15
GATACAGGGTCAGCTAGAGGCTAGAGTATGGAAA,4.9,2.5,-0.262,2.16,-0.533,4.51,3.64,3.06,0.467,1.89,0.581,2.17,-0.0888,-0.495,2.09,2.29,-0.0961,3.58,1.14,3.88
CCTAGTTGGTCAGGGTCACACACGCTATAGGTAC,3.57,3.05,0.771,3.33,0.27,4.17,3.28,3.51,1.5,2.6,1.32,2.77,0.391,0.0582,2.15,3.91,1.38,4.76,1.57,3.43
ATCGAAAGATCGTGAGGTGAGTATACAGAAAGGC,0.0329,-0.211,0.0924,-0.208,-0.374,0.327,0.669,-0.00875,0.225,0.106,-1.15,0.285,0.657,0.767,-0.197,-0.0729,-0.403,0.277,-0.457,0.133
TCACCAAGGTGAAAGGTCGTTGATGCACGCCTTG,3.32,3.01,-0.0102,2.68,-0.932,5.28,7.74,7.39,6.81,7.43,3.13,4.81,0.292,0.0423,0.508,3.77,-0.165,4.87,-0.322,3.17
TCTTGTAGATCAACAGGAAGTTAAGAAAGATCGA,0.112,0.0523,-0.395,-0.15,-0.422,0.364,0.0673,1.13,2.73,1.58,1.64,0.249,0.464,0.377,-0.378,-0.183,-0.761,-0.00111,0.174,-0.318
GGAACGAGGGCAAAGTTGAAAGCATCTGTCGACG,2.18,1.34,-0.458,1.26,-0.325,4.91,8.72,8.04,7.29,8.83,4.35,5.08,-0.45,-0.356,0.811,2.03,0.337,2.95,-0.362,2.7
CGAACAAGGTCAAGGACAGTGAATCTCCGCACGC,7.13,5.06,0.53,3.78,0.377,5.74,5.98,5.82,2.42,4.59,4.85,4.49,1.31,0.251,2.38,3.97,0.628,4.74,0.971,5.2
ATCTCTAGGTAAGACTCAGTTCCGTGAAGAACGC,0.132,0.397,0.225,0.111,0.896,-0.155,-0.0539,0.0133,-0.0195,0.0962,1.81,0.672,-0.309,0.647,0.0237,0.093,0.39,-0.00835,0.872,-0.0314
CCGACTGGGGCAGATAGGTTACCATACCATCCGG,-0.431,-0.25,0.171,-0.154,-1.16,0.179,0.914,0.44,-0.164,-0.0542,1.48,1.4,-1.44,-0.883,0.00162,-0.407,-0.499,0.117,-0.193,0.804
TCTAGCAGGCCAGAGGGTCACCCAAGAGGTACGG,1.31,1.35,-0.606,1.36,-0.868,2.83,1.73,2.84,1.92,2.71,0.386,0.974,-0.634,-0.348,0.411,2,-0.502,2.95,0.0468,2.43
TCTTGTAGAGCAAAGGTTAAGAAAGCCGAAGCCT,0.884,1.23,-0.186,1.4,-0.852,4.91,8.91,8.58,8.43,8.68,2.94,4.15,0.281,-0.0845,0.283,1.49,-0.688,2.16,-0.59,1.62
CCTCGGAGGACAGACGGTCAGAGCTGTCCGCTTT,-0.245,-0.454,-0.415,-1.1,-0.8,-0.791,-0.705,-1.01,-1.36,-0.797,-0.634,-0.745,-1.14,-1.66,-0.576,-0.726,-0.42,-0.842,-0.616,1.23
AGAATGAGGTTACCAAAGCTCAGGGAAACGCTTG,1.93,3.99,-0.0854,1.96,-0.341,3.46,2.2,2.57,0.532,1.81,3.42,3.11,0.652,0.289,0.125,0.966,-0.338,1.77,-0.239,2.15
CCTCGGAGGACAGATGGTCAGAGCTGTCCGCTTT,-0.143,-0.35,-0.187,-0.927,-0.896,-0.597,-0.644,-0.669,-1.17,-0.907,-0.386,-0.558,-1,-1.4,0.238,-0.384,-0.503,-0.309,-0.685,0.479
CAAACTAGGTCAAGGTCAAAGTGGGTTTGTGCCA,6.71,5.42,3.68,4.73,1.29,6.04,9.42,7.89,6.5,8.27,8.63,8.56,2.16,1.39,3.95,5.56,2.52,5.18,1.68,5.14

# From the supplement of paper PMC6555819
